# From PubChem BioAssay
# Active and inactive are the calls of the source.
# Columns and labels:
# [1] = test system: Human papillomavirus type 1a protein E7 (residues 44-93); test: HPV1a E7 fragment binders on microarrays, primary screen, biochemical, small-molecule microarray, residues 44-93, 635 nm fluorescence (AID 1108); conditions: small-molecule microarray binding, fluorescence 635 nm; higher = more signal;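 also: E7 fragment applied at 1 µg/mL in TBST for 1 h at 4 C; score combines spot fluorescence with its signal to noise ratio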
# [2] = modulators of HCV replicon luciferase signal, primary screen, HCV replication inhibitor project, Huh7 cells, luciferase reporter (AID 1109); conditions: 48 h, higher = more signal;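 also: huh7 hepatoma cells harbouring a luciferase neomycin HCV replicon reporter; luciferase luminescence as measure of HCV replicon replication; test concentration not given here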
# [3] = target: Left-right determination factor 2 (Homo sapiens) (UniProt O00292); test: LEFTY2 binders on small-molecule microarrays, primary screen, biochemical, small-molecule microarray, 635 nm fluorescence scan (AID 1110); conditions: LEFTY2 binding, higher = more signal
# Left-right determination factor 2 (Homo sapiens), sequence (O00292 whole entry, looked up): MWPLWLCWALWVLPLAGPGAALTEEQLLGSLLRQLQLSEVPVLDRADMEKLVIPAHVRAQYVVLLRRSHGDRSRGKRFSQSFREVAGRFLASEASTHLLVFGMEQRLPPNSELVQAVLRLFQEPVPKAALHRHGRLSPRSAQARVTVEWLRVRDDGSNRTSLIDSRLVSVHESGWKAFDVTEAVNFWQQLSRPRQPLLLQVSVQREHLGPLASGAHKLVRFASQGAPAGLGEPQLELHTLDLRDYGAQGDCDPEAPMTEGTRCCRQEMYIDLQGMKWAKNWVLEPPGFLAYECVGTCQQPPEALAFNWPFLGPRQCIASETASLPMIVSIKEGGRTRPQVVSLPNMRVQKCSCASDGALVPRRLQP
# [4] = target: Calmodulin-1 (Homo sapiens) (UniProt P0DP23); test: CALM1 binders on microarrays, EGTA buffer, profiling panel, biochemical, small-molecule microarray, Cy5-labelled CALM1 (AID 1111); conditions: Cy5-CALM1 binding fluorescence, higher = more signal;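 also: labelled calmodulin applied in Tris saline Tween buffer holding calcium plus EGTA and DTT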
# [5] = target: Calmodulin-1 (Homo sapiens) (UniProt P0DP23); test: calcium-bound CALM1 binders on microarrays, profiling panel, artefact control for SMM control-protein annotation, biochemical, small-molecule microarray, Cy5-labelled CALM1, plus calcium (AID 1112); conditions: Cy5-CALM1 binding fluorescence, higher = more signal;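 also: score merges spot fluorescence with signal to noise from triplicate slides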
# [6] = small-molecule microarray binders of probe aWnt5a, primary screen, biochemical, biotinylated probe, 635/667 nm fluorescence (AID 1113); conditions: higher = more signal;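 also: score merges 667 nm fluorescence intensity with signal-to-noise per printed feature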
# [7] = small-molecule microarray binders of probe aShh, primary screen, biochemical, biotinylated probe, 635/667 nm fluorescence (AID 1114); conditions: higher = more signal;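 also: probe is biotin-labelled aShh protein from a stem cell growth factor screen; measures binding of labelled protein to compounds printed on the slide; score merges feature fluorescence at 667 nm with signal-to-noise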
# [8] = small-molecule microarray binders of probe aNog, primary screen, biochemical, biotinylated probe, 635/667 nm fluorescence (AID 1115); conditions: higher = more signal;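 also: probe is biotinylated aNog protein used at 0.15 µg/mL for 1 h at 4 C; z-score combines 667 nm fluorescence of each spot with its signal to noise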
# [9] = target: Torsin-1A-interacting protein 1 (Homo sapiens) (UniProt Q5JTV8); test: LAP1 binders from COS7 cell lysate, primary screen, small-molecule microarray, 635/667 nm fluorescence (AID 1116); conditions: COS7-hLAP1 lysate binding, 635 nm fluorescence, higher = more signal
# Torsin-1A-interacting protein 1 (Homo sapiens), sequence (Q5JTV8 whole entry, looked up): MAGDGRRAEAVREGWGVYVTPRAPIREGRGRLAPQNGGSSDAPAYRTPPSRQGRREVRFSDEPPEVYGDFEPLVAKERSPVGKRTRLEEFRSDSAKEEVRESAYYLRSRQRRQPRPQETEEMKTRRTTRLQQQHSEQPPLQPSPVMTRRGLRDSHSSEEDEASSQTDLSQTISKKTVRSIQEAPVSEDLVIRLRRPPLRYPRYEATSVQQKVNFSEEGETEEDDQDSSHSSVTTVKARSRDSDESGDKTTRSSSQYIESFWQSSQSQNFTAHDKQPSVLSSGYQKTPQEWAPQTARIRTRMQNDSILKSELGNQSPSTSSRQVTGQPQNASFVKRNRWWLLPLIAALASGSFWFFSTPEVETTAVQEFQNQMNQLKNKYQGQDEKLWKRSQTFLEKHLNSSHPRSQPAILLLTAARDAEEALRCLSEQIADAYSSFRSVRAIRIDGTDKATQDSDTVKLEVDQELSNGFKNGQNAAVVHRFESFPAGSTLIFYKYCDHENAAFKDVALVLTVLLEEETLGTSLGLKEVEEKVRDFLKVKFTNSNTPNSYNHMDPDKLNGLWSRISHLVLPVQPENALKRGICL
# [10] = target: Alpha-bungarotoxin (Bungarus multicinctus) (UniProt P60615); test: alpha-bungarotoxin binders on microarray, profiling panel, artefact control for SMM control protein annotation, biochemical, small-molecule microarray, Alexa647 label, 635/667 nm fluorescence (AID 1117); conditions: alpha-BTX-A647 binding fluorescence, higher = more signal
# Alpha-bungarotoxin (Bungarus multicinctus), sequence (P60615 whole entry, looked up): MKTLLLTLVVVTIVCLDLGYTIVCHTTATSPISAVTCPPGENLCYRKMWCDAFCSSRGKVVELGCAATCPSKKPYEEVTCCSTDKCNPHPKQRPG
# [11] = target: Albumin (Bos taurus) (UniProt P02769); test: bovine serum albumin binders on microarray, profiling panel, artefact control for SMM control protein annotation, biochemical, small-molecule microarray, Alexa647 label, 635/667 nm fluorescence (AID 1118); conditions: BSA-A647 binding, fluorescence 635 nm, higher = more signal;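 also: score merges 667 nm emission intensity and signal-to-noise per printed compound spot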
# Albumin (Bos taurus), sequence (P02769 whole entry, looked up): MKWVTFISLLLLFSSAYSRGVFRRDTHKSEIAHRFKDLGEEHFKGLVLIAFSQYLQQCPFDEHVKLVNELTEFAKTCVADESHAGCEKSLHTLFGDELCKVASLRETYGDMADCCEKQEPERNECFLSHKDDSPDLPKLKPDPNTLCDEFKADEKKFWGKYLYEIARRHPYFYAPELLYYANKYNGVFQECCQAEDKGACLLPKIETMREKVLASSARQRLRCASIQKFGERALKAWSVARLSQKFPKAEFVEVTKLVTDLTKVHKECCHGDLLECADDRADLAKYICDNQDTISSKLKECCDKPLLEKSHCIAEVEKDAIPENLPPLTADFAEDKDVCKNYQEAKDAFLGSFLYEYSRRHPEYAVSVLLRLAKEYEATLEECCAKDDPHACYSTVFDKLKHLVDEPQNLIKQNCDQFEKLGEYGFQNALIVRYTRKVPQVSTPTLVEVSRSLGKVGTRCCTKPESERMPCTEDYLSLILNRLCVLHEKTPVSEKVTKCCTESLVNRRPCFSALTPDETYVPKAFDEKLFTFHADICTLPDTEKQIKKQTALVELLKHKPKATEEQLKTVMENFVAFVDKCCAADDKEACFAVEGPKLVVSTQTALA
# [12] = small-molecule microarray binders of probe aXIP, primary screen, biochemical, NeuroSMM set, 635/667 nm fluorescence (AID 1119); conditions: higher = more signal, called active from +8 up or from −8 down;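 also: probe is the protein aXip251-270 applied at 1 µg/mL to compound-printed slides; binding of probe to printed compounds measured as 667 nm fluorescence plus signal to noise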
# [13] = small-molecule binders of probe aNOTCH3, primary screen, biochemical, small-molecule microarray, 635/667 nm fluorescence (AID 1120); conditions: higher = more signal;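 also: probe is a biotin-tagged antibody raised against NOTCH3 rather than NOTCH3 protein; score merges spot fluorescence near 667 nm with spot signal to noise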
# [14] = small-molecule binders of probe aNOTCH2, primary screen, biochemical, small-molecule microarray, 635/667 nm fluorescence (AID 1121); conditions: higher = more signal;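 also: score merges feature fluorescence read at 667 nm with its signal to noise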
# [15] = target: Carbonic anhydrase 2 (Homo sapiens) (UniProt P00918); test: CAII small-molecule binders, profiling panel, biochemical, small-molecule microarray, Alexa647-labelled CAII (AID 1122); conditions: CAII-A647 binding fluorescence, higher = more signal
# [16] = COS7 lysate on small-molecule microarray, probe aHis, 635 nm (AID 1123); conditions: COS7 cell lysate, fluorescence, higher = more signal;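 also: z-score combines 667nm fluorescence intensity with signal-to-noise per printed compound spot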
# [17] = compound binding in COS7 lysate, probe aLAP1, primary screen, cell lysate, small-molecule microarray (AID 1124); conditions: probe aLAP1, fluorescence, higher = more signal;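 also: lysate comes from COS7 cells expressing LAP1 and is applied at 0.3 µg/mL; score merges spot fluorescence near 667 nm with signal-to-noise over triplicate slides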
# [18] = test system: Sam68 (KHDRBS1); test: Sam68 small-molecule binders, primary screen, biochemical, small-molecule microarray, 635 nm fluorescence (AID 1125); conditions: small-molecule microarray binding, higher = more signal;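 also: score merges 667 nm channel intensity with signal to noise over triplicate slides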
# [19] = test system: Chordin-like protein 2 (CHRDL2); test: CHRDL2 small-molecule binders, primary screen, biochemical, small-molecule microarray, 635 nm fluorescence (AID 1126); conditions: small-molecule microarray binding, fluorescence 635 nm; higher = more signal;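 also: printed compound slides probed with Chrdl2 protein at 4 µg/mL for 1 h at 4 C; score merges 667 nm emission intensity with signal to noise over three replicate slides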
# [20] = target: Concanavalin-A (Canavalia ensiformis) (UniProt P02866); test: ConA small-molecule binders, primary screen, artefact control for SMM control protein annotation, biochemical, small-molecule microarray, Alexa647 label, 635 nm (AID 1127); conditions: ConA-A647 binding fluorescence, higher = more signal;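 also: z combines 667 nm emission intensity with signal-to-noise across three replicate slides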
# Concanavalin-A (Canavalia ensiformis), sequence (P02866 whole entry, looked up): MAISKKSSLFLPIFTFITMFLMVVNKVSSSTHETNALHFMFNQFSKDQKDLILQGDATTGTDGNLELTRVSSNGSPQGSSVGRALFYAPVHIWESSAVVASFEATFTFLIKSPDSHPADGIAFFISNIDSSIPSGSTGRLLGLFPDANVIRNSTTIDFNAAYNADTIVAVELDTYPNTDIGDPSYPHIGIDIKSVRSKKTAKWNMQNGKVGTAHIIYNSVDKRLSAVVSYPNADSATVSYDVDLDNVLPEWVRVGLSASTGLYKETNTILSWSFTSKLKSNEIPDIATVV
Structure (SMILES),composite z-score [1],z-score [2],composite z-score [3],composite z-score [4],composite z-score [5],composite z-score [6],composite z-score [7],composite z-score [8],composite z-score [9],composite z-score [10],composite z-score [11],composite Z-score [12],composite z-score [13],composite z-score [14],composite z-score [15],composite z-score [16],composite z-score [17],composite z-score [18],composite z-score [19],composite z-score [20]
CCOC(=O)c1ccc(NC(=O)O[C@H]2[C@H](OC(=O)Nc3ccc4c(c3)OCO4)[C@H](OC(=O)Nc3ccc4c(c3)OCO4)[C@@H](OC)O[C@@H]2CO)cc1,1.03,0.295,0.803,1.41,-0.179,0.0771,0.369,0.252,0.645,1.22,0.0541,1.52 (inactive),0.411,0.077,0.49,1.52,0.551,1.3,0.393,1.18
CN1C(=O)C2C=CC(C(O)c3ccccn3)N(N(c3ccccc3)c3ccccc3)C2C1=O (stereo not given),-0.686,-0.276,-0.0321,0.0023,-0.0692,-0.0735,0.0684,0.427,1.07,0.451,0.206,1.31 (inactive),-0.004,-0.0166,0.822,-0.123,1.04,-0.349,0.227,0.291
NC(N)=NCCCn1cc(CNC(=O)[C@@H](N)Cc2ccccc2)nn1,-0.15,-0.332,0.566,-0.806,-0.458,-0.128,-0.0146,0.0472,0.984,0.0071,0.0958,0.79 (inactive),0.0126,-0.0279,0.948,0.96,0.155,-0.103,0.57,-0.739
N#Cc1ccc(C(O)C2C=CC3C(=O)N(c4ccccc4)C(=O)C3N2Nc2ccccc2)cc1 (stereo not given),0.86,-0.875,-0.224,1.03,0.492,0.0357,0.0815,1.09,0.747,1.1,1.01,0.115 (inactive),0.194,0.0675,0.722,1.59,0.736,0.195,-0.111,0.73
CC(C)C[C@@H]1NC(=O)[C@@H]2C[C@H](C(=O)NCCCCN(C)C)[C@H](c3cccc(OCCO)c3)N2C1=O,0.314,-0.138,-0.113,0.0053,-0.0276,-0.221,-0.138,-0.313,-0.249,-0.555,0.434,0.157 (inactive),-0.245,-0.132,0.466,1.63,0.613,0.505,0.175,0.129
COc1ccc([Si](C)(C)[C@@H]2[C@@H](CC(=O)N(CCO)Cc3ccccc3)O[C@]3(C(=O)N(Cc4cccc(N5C(=O)c6cccc7cccc5c67)c4)c4ccccc43)[C@H]2C)cc1,-0.726,-3.94,0.882,0.222,0.234,-0.1,-0.209,-0.424,0.566,0.389,-0.0059,0.363 (inactive),-0.124,-0.203,-0.199,0.135,0.0553,0.0019,0.432,1.04
Cc1cc(C)c(C(O)C2C=CC3C(=O)NC(=O)C3N2Nc2ccc(Cl)cc2Cl)c(C)c1 (stereo not given),1.4,-0.293,0.105,2.18,0.954,0.0489,0.171,1.92,1.78,1,0.961,0.234 (inactive),0.396,-0.0125,0.575,2.94,0.772,1.1,-0.48,1.09
CC(=O)NCCCC[C@@H]1NC(=O)[C@H]2C[C@@H](C(=O)NCCCC[N+](C)(C)C)[C@@H](c3cccc(OCCO)c3)N2C1=O,-0.194,-1.08,1.47,-2.42,-1.62,0.027,0.0121,-0.122,1.04,0.604,-1.1,2.16 (inactive),0.204,-0.0974,0.704,1.75,1.16,0.719,1.49,1.1
O=C1O[C@H](c2ccccc2)[C@H](c2ccccc2)N2[C@H]1[C@@H](C(=O)Nc1nc3ccccc3s1)[C@]1(C(=O)Nc3ccc(C#CC4(O)CCCCCC4)cc31)[C@H]2c1ccccc1OCCO,1.37,-2.69,0.561,1.04,-0.243,0.0068,0.0469,0.345,1.34,0.0934,0.743,-0.305 (inactive),0.0459,-0.0454,0.461,1.82,0.398,1.3,0.413,1.07
COCCCNC(=O)[C@]1(CCS(=O)(=O)c2ccccc2)N=C(c2ccc(OCCCO)cc2)O[C@@H]1c1ccccc1CN=[N+]=[N-],0.826,-1.47,0.329,2.49,1.12,0.392,0.536,1.54,2.7,2.16,1.05,0.0933 (inactive),0.271,0.228,0.735,2.79,0.295,1.3,-0.79,1.24
CCC[C@@H]1C[C@@]1(CCC)[C@@H](NC(=O)OCc1ccccc1)c1ccc(-c2ccccc2)cc1,-0.44,-1.5,-0.484,0.233,1.1,-0.0026,1.42,-0.304,-0.143,-0.899,-0.477,0.572 (inactive),0.112,0.0339,-0.198,0.27,0.643,-0.303,-0.141,-0.914
